In the library only some 3.1% were active in any assay of this set; here they are far more common.
ARNT-TACC3 inh = ARNT/TACC3 interaction disruption | Q9Y6A5 | AlphaScreen His-ARNT PAS-B/GST-TACC3 binding, luminescence; TACC3 fragment carries E629A point mutation | inhibition, % at 9.99 µM | actives 0.66% (n = 390,000) | AID 623870;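 active = mean inhibition of replicates at least 50% and at least half of replicates each reaching 50%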;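 note: 0% = complete ARNT plus TACC3 wells and 100% = ARNT alone without TACC3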
HSP90 inh = inhibitors of HSP90 luciferase refolding in rabbit reticulocyte lysate | inhibition, % at 5.6 µM | AID 1789 | actives 0.91% (n = 290,000) | luciferase refolding luminescence, 3 h;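 active = inhibition above the screen-wide mean plus 3 SD, computed separately per campaign, cut at about 16% in these data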;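 note: 0% = DMSO wells and 100% = 60 µM geldanamycin wells; inhibitors lower the luminescence because luciferase stays unfolded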
HIF activator = HIF pathway transcriptional activation; activation, % at 7.5 µM (by protocol); AID 1910; U2OS HRE-luciferase reporter, luminescence; normalized: DMSO 0%, desferrioxamine 100%; actives 0.32% (n = 300,000);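 active = mean activation of at least 10% of the iron chelator positive control signal, with at least half of replicates also reaching 10%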
HSF1 inhib = HSF1 inhibition; NIH3T3-HGL HSE-luciferase, MG132-induced, luminescence 8 h; hits give low values; activity change, negative = inhibition, % at 7.5 µM (by protocol); actives 0.77% (n = 300,000); AID 2098;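 active = more than half of replicate wells show activity change below -50%, luminescence cut by over half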;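 note: luciferase reports HSF-1 transcriptional activity via heat shock element; 0% = median of DMSO wells and -100% = zero luminescence signal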
HSF-1 act = increases HSF-1 driven luciferase reporter signal; NIH3T3-HGL HSF-1 luciferase reporter, MG132, 8 h; 100% = twice DMSO control signal; activation, % at 9 µM; actives 1.7% (n = 300,000); AID 504408;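 active = mean replicate activation of at least 50% with a set share of replicates each reaching 50%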;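 note: 0% = median of the neutral control wells and 100% = twice that signal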
Starred values were filed as active, the others as inactive; ? = inconclusive; · = no result shown.

SMILES | ARNT-TACC3 inh | HSP90 inh | HIF activator | HSF1 inhib | HSF-1 act
Cc1ccc(C(=O)NCC(=O)NCC(=O)OCC(=O)c2ccc(F)cc2)cc1 | -3 | 0 | -1 | -62* | -70
CCC(=O)NC(=S)Nc1ccc(NC(=O)c2cccc([N+](=O)[O-])c2C)cc1 | -7 | -3 | 15* | 0 | 8
CCCNC(=O)[C@H]1[C@H](CO)[C@H]2Cn3c(ccc(-c4ccc(F)cc4)c3=O)[C@H]2N1CCC | 0 | · | · | · | ·
COc1ccc(C)cc1-n1c(SCC(=O)Nc2cccc(C(=O)O)c2)nc2ccccc2c1=O | -3 | 1 | 0 | 28 | 75*
Cc1cc(C(=O)Nc2ccc3ccccc3c2)c(C)o1 | 3 | 5 | 2 | 31 | 66*
O=C(NCc1ccncc1)C1CCN(S(=O)(=O)c2cccc(C(F)(F)F)c2)CC1 | -4 | 1 | 0 | -53* | -62
C[C@@H]1CN([C@@H](C)CO)C(=O)c2cc(NC(=O)C3CC3)ccc2O[C@H]1CN(C)Cc1ccc(C(=O)O)cc1 | 3 | · | · | · | ·
COc1ccccc1CN1CCCC(C(=O)N(C)Cc2ccccc2)C1 (configuration not stated) | -12 | -5 | 0 | -5 | -1
Cc1ccc(C(=O)Nc2ccc3ccccc3n2)cc1 | -9 | 7 | -8 | 26 | 58*
CC(C)N(C(C)C)S(=O)(=O)c1ccc(N2CCc3ccccc3C2)nc1 | -5 | 8 | ? | 67 | 130*
CC1=C(C(=O)OCc2ccc3c(c2)OCO3)C(c2ccc(F)cc2)NC(=O)N1 (configuration not stated) | 4 | 1 | 1 | -54* | -63
Fc1ccc(-c2nc3nc4ccccc4nc3n2Cc2ccco2)cc1 | -1 | 17* | 1 | 23 | 36
COc1ccc(C(=O)Nc2nc3ccccc3s2)c(OC)c1 | 1 | 91* | -3 | -93* | -93
COc1cc(C(=O)NCCOc2ccccc2C)c(Br)c(OC)c1OC | -7 | -3 | 0 | 11 | 13
COC(=O)c1ccsc1NC(=O)CCc1ccccc1 | -8 | -1 | 3 | 32 | 67*
CC(=O)OCCn1c2nc(=O)[nH]c(=O)c-2nc2cc(C)c(C)cc21 | 5 | 20* | -11 | -6 | 13
CNC[C@H]1OCCCC[C@H](C)Oc2ccc(NC(=O)Nc3ccc4c(c3)OCO4)cc2C(=O)N([C@@H](C)CO)C[C@@H]1C | 4 | · | · | · | ·
COCc1cc(CN2CCCC(C(=O)Nc3ccc(-c4ccco4)cc3)C2)ccc1OC (configuration not stated) | 27 | -1 | 0 | 19 | 64*
C[C@H]1CCCCO[C@@H](CN(C)Cc2ccccc2)[C@@H](C)CN([C@@H](C)CO)C(=O)c2cc(NC(=O)Nc3ccccc3)ccc2O1 | 10 | · | · | · | ·
O=C(NCCn1cccn1)C1CCC(=O)N(CCc2cccc(F)c2)C1 (configuration not stated) | 0 | -5 | 0 | 18 | 51*
COCCCN1C(=O)/C(=C\c2ccc3c(c2)OCO3)C(C(=O)OC)=C1C | 1 | 1 | -1 | -7 | -2
CCOc1ccc(NC(=O)c2ccc(NS(=O)(=O)c3cccc4cccnc34)cc2)cc1 | -2 | · | · | · | ·
Cc1nnc2sc(SCC(=O)Nc3ccc(Br)cc3)nn2c1=O | 74* | -4 | 1 | -3 | -6
CCO/C=C1\C(=O)N(c2ccccc2)C(=O)c2ccccc21 | 2 | 0 | · | · | ·
O=[N+]([O-])c1cc(Cl)cc(/C=N/Nc2nc3ccccc3s2)c1O | -13 | -3 | 1 | 19 | 35
CO[C@H]1CN(C)C(=O)c2ccc(NC(C)=O)cc2OC[C@H](C)N(C(=O)c2ccccc2F)C[C@@H]1C | 14 | · | · | · | ·
COc1ccccc1C#Cc1ccc([C@H]2[C@H]3CN(C(=O)C4CC4)CCCCN3[C@H]2CO)cc1 | -5 | · | · | · | ·
O=C(N/N=C/C(Cl)=C/c1ccccc1)c1ccco1 | 3 | 0 | 2 | 4 | 54*
Cc1noc(C)c1NC(=O)N(C)C[C@H]1Oc2c(NC(=O)NC(C)C)cccc2C(=O)N([C@@H](C)CO)C[C@@H]1C | -3 | · | · | · | ·
Cc1ccc(C(=O)/C=C/c2ccc3c(c2)OCO3)o1 | 6 | -1 | 0 | 41 | 60*
